Laboratory results published in PubChem BioAssay AID1159580 (chemical genetic matrix, 2015).
The campaign covered roughly 5,500 compounds. About 2,000 (36%) were called active. Another 18% or so got no clear call; they are omitted. Rule as the data show it: active = normalized growth mostly below about 0.91 (no sharp cut-off); inconclusive = no clear call, values can overlap the other calls; inactive = mostly above about 0.92. The list shows a part of the results.

Assay: chemical genetic growth profiling, strain panel (AID 1159580);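 also: tested at 20 µM; growth read once vehicle control cultures reached saturation at 30 °C; 1 = growth at the plate median or of vehicle wells; lower values mean less growth of the strain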
Conditions: S. cerevisiae deletion strains, growth OD
[1] = locus YDL101C, strain DUN1, stronger effect = lower value
[2] = locus YHR030C, strain SLT2, stronger effect = lower value

Measured: normalized growth

Clc1ccc(-c2csc(-c3ccno3)n2)s1
active: locus YDL134C, strain PPH21, stronger effect = lower value 0.565 | locus YEL061C, strain CIN8, stronger effect = lower value 0.89 | [2] 0.484 | locus YLR039C, strain RIC1, stronger effect = lower value 0.57 | locus YLR058C, strain SHM2 (second series), stronger effect = lower value 0.932 | locus YLR085C, strain ARP6, stronger effect = lower value 0.644 | locus YLR262C, strain YPT6, stronger effect = lower value 0.777 | locus YMR219W, strain ESC1, stronger effect = lower value 0.937 | locus YOL006C, strain TOP1, stronger effect = lower value 0.655 | locus YPL241C, strain CIN2, stronger effect = lower value 0.81
inactive: locus YAL013W, strain DEP1, stronger effect = lower value 0.942 | locus YBR229C, strain ROT2, stronger effect = lower value 0.958 | locus YCL061C, strain MRC1, stronger effect = lower value 0.985 | [1] 0.915 | locus YDR150W, strain NUM1, stronger effect = lower value 1.01 | locus YGR078C, strain PAC10, stronger effect = lower value 0.96 | locus YHR087W, strain rtc3, stronger effect = lower value 0.954 | locus YJR043C, strain POL32, stronger effect = lower value 1.01 | locus YJR075W, strain HOC1, stronger effect = lower value 0.929 | locus YML094W, strain GIM5, stronger effect = lower value 0.868 | locus YMR263W, strain SAP30, stronger effect = lower value 0.952 | locus YMR307W, strain GAS1, stronger effect = lower value 0.702 | locus YNL128W, strain TEP1, stronger effect = lower value 0.939 | locus YNL153C, strain GIM3, stronger effect = lower value 1 | locus YNL298W, strain CLA4 (second series), stronger effect = lower value 0.899 | locus YNL322C, strain KRE1, stronger effect = lower value 0.97 | locus YNR030W, strain Alg12, stronger effect = lower value 0.9 | locus YPL055C, strain LGE1, stronger effect = lower value 0.851 | locus YPR135W, strain CTF4, stronger effect = lower value 0.741

Clc1ccc(-c2csc(Nc3ccccc3)n2)s1
inactive: locus YAR019C, strain CDC15, stronger effect = lower value 0.933 | locus YBL105C, strain PKC1, stronger effect = lower value 0.933 | locus YBR135W, strain CKS1, stronger effect = lower value 0.929 | locus YBR136W, strain MEC1, stronger effect = lower value 0.923 | locus YBR160W, strain CDC28, stronger effect = lower value 0.925 | locus YDL017W, strain CDC7, stronger effect = lower value 0.928 | locus YDL028C, strain MPS1, stronger effect = lower value 0.936 | [1] 0.943 | locus YDL108W, strain KIN28, stronger effect = lower value 0.926 | locus YDL132W, strain cdc53, stronger effect = lower value 0.94 | locus YDR052C, strain DBF4, stronger effect = lower value 0.933 | locus YDR054C, strain cdc34, stronger effect = lower value 0.907 | locus YDR226W, strain ADK1, stronger effect = lower value 0.936 | locus YFL009W, strain cdc4, stronger effect = lower value 0.929 | locus YFL029C, strain CAK1, stronger effect = lower value 0.923 | locus YFR003C, strain YPI1, stronger effect = lower value 0.933 | locus YFR028C, strain CDC14, stronger effect = lower value 0.926 | locus YIL147C, strain SLN1, stronger effect = lower value 0.932 | locus YJR016C, strain ILV3, stronger effect = lower value 0.925 | locus YKL193C, strain SDS22, stronger effect = lower value 0.921 | locus YMR001C, strain CDC5, stronger effect = lower value 0.925 | locus YMR277W, strain FCP1, stronger effect = lower value 0.921 | locus YNL006W, strain LST8, stronger effect = lower value 0.932 | locus YNL161W, strain CBK1, stronger effect = lower value 0.923 | locus YNL207W, strain RIO2, stronger effect = lower value 0.915 | locus YNL222W, strain SSU72, stronger effect = lower value 0.931 | locus YOL078W, strain AVO1, stronger effect = lower value 0.926 | locus YOR329C, strain SCD5, stronger effect = lower value 0.922 | locus YPL209C, strain IPL1, stronger effect = lower value 0.915 | locus YPR025C, strain CCL1, stronger effect = lower value 0.926 | locus YPR106W, strain ISR1, stronger effect = lower value 0.906 | locus YPR111W, strain DBF20, stronger effect = lower value 0.917 | strain NNK1, stronger effect = lower value 0.916 | strain TSCII, stronger effect = lower value 0.92
active: locus YDL214C, strain PRR2, stronger effect = lower value 0.382 | locus YDR477W, strain SNF1, stronger effect = lower value 0.24 | locus YER123W, strain YCK3, stronger effect = lower value 0.354 | locus YER133W, strain GLC7, stronger effect = lower value 0.363 | locus YFR019W, strain FAB1, stronger effect = lower value 0.593 | locus YGR040W, strain KSS1, stronger effect = lower value 0.311 | locus YGR052W, strain FMP48, stronger effect = lower value 0.203 | locus YGR092W, strain DBF2, stronger effect = lower value 0.33 | [2] 0.146 | locus YHR079C, strain IRE1, stronger effect = lower value 0.452 | locus YHR082C, strain KSP1, stronger effect = lower value 0.23 | locus YHR205W, strain SCH9, stronger effect = lower value 0.273 | locus YJL095W, strain BCK1, stronger effect = lower value 0.224 | locus YJL157C, strain FAR1, stronger effect = lower value 0.434 | locus YJR066W, strain TOR1 (second series), stronger effect = lower value 0.471 | locus YJR066W, strain TOR1, stronger effect = lower value 0.276 | locus YKL048C, strain ELM1, stronger effect = lower value 0.771 | locus YKL067W, strain YNK1, stronger effect = lower value 0.521 | locus YKL101W, strain HSL1, stronger effect = lower value 0.451 | locus YKL203C, strain TOR2, stronger effect = lower value 0.385 | locus YLR113W, strain HOG1, stronger effect = lower value 0.216 | locus YLR133W, strain CKI1, stronger effect = lower value 0.39 | locus YLR403W, strain SFP1, stronger effect = lower value 0.332 | locus YML070W, strain DAK1, stronger effect = lower value 0.408 | locus YMR205C, strain PFK2 (second series), stronger effect = lower value 0.578 | locus YNL020C, strain ARK1, stronger effect = lower value 0.419 | locus YNL183C, strain NPR1, stronger effect = lower value 0.148 | locus YNL307C, strain MCK1 (second series), stronger effect = lower value 0.28 | locus YOL136C, strain PFK27, stronger effect = lower value 0.453 | locus YOR061W, strain CKA2, stronger effect = lower value 0.414 | locus YOR119C, strain RIO1, stronger effect = lower value 0.409 | locus YOR231W, strain MKK1, stronger effect = lower value 0.435 | locus YPL031C, strain PHO85, stronger effect = lower value 0.295 | locus YPL153C, strain RAD53, stronger effect = lower value 0.438 | locus YPL204W, strain HRR25, stronger effect = lower value 0.435 | locus YPL256C, strain CLN2, stronger effect = lower value 0.289
